The list is not random: actives were taken first. Their share in the collection is about 7.5%.
NPC1 prom act = qHTS Assay for NPC1 Promoter Activators | Huh7 NPC1 promoter luciferase reporter, 24 h | Potency, µM (titrated, usually from 9.22 µM), inactives show at the highest dose activation, actives largely listed as activators | actives 2.4% (n = 320,000) | AID 485313, 2010; further: % of control where 0% means no effect; nearly all actives have a fitted effect of over 60% in size
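Stable NPC1-promoter luciferase Huh7 line; cpd (DMSO) 24 h, 37 °C, 5% CO2; Amplite luciferase reagent 10 min RT; luminescence readout. qHTS format.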
Rab9 prom act = qHTS Assay for Rab9 Promoter Activators. Huh7 Rab9 promoter-luciferase reporter, luminescence, 24 h. Potency, µM (series often up to 9.22 µM), for inactives: at the highest dose activation, negative = inhibition, usual class: activators. actives 2.8% (n = 320,000); further: % of control where 0% means no effect; nearly all actives have a fitted effect of over 60% in size
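Huh7 cells stably carrying Rab9 promoter–luciferase reporter, plated 1500 cells/well, compound added after 2 h and incubated 24 h at 37 °C; luciferase luminescence then read after 10 min with detection reagent.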
Luc counter = Counterscreen for Luciferase (Kinase-Glo TM) Inhibition; AID 1379, 2008; Potency, µM (top dose mostly 38.3 µM), without a hit: at the highest dose activity change, negative = inhibition, actives largely listed as inhibitors; actives 0.28% (n = 200,000); Kinase-Glo luciferase, ATP luminescence, 8 min; Luciferin 4-monooxygenase (Photuris pensylvanica), Q27757; further: on the % scale 0 is the no-effect control and ±100 the full control effect; nearly all actives have a fitted effect of over 60% in size
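Compound is pinned into ATP-containing buffer (10 uM ATP, imidazole pH 7.2, 7 mM MgCl2). Kinase-Glo luciferase reagent is then added. Light output is recorded following an 8-min room-temperature incubation.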
FLuc modulator = qHTS profiling assay for firefly luciferase inhibitor/activator using purifed enzyme and Km concentrations of substrates (counterscreen for miR-21 project); Potency, µM (doses to about 57.5 µM), inactives show at the top dose activity change, negative = inhibition, actives largely listed as inhibitors; Luciferin 4-monooxygenase (Photinus pyralis), P08659; purified FLuc, Km substrates, luminescence inhibition; actives 6.9% (n = 360,000);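 further: plate controls were vehicle for no effect and reference inhibitor for full effect; nearly all actives have a fitted effect of over 55% in size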
Target sequence (P08659 whole entry, looked up): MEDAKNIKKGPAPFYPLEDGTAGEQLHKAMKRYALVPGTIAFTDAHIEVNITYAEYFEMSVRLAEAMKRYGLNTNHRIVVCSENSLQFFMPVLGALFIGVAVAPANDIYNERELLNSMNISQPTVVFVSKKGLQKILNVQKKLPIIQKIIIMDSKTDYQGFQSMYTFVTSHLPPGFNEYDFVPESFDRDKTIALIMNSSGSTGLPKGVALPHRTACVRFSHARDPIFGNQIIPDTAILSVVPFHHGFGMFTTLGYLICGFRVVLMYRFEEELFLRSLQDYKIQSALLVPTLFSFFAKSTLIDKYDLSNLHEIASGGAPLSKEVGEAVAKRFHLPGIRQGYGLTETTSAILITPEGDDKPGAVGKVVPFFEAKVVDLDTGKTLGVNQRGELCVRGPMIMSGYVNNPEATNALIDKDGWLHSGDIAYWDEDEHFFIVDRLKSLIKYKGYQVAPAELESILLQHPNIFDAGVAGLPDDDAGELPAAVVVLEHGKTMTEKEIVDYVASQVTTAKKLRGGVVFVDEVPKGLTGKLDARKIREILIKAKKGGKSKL
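Purified P. pyralis luciferase (10nM final) with 10uM D-luciferin and 10uM ATP (Km levels) in 50mM Tris acetate pH 7.5, 10mM Mg acetate, 0.01% Tween-20, 0.05% BSA; qHTS 6-point titration, ~60 µM downward; luminescence read.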
SMN2 splice up = qHTS Assay for Enhancers of SMN2 Splice Variant Expression; HEK293 SMN2-luciferase splicing reporter, luminescence, 30-36 h; Potency, µM (series often up to 46.1 µM), without a hit: at the highest dose activity change, positive = activation, most hits filed as activators; actives 2.8% (n = 210,000); AID 1458, 2008; further: % of control where 0% means no effect; nearly all actives have a fitted effect of over 55% in size
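HEK293 cells carry an SMN2 minigene-luciferase reporter in which exon 7 inclusion puts luciferase in frame. Cells were seeded at 2000 cells/well, attached for 10-12 hours, then exposed to compounds for 30-36 hours at 37C before ONE-Glo luminescence.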
ELG1 genotox = qHTS screen for small molecules that induce genotoxicity in human embryonic kidney (HEK293T) cells expressing luciferase-tagged ELG1; actives 1.3% (n = 330,000); HEK293T ELG1-luciferase reporter, luminescence, 16 h; Potency, µM (series often up to 46 µM), without a hit: at the highest dose activity change, positive = activation, actives largely listed as activators; further: % of control where 0% means no effect; nearly all actives have a fitted effect of over 60% in size
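ELG1-luciferase HEK293T cells, 2,000/well; compound pinned in; 16 hr, 37 °C, 5% CO2; ONE-Glo, 30 min RT; luminescence on CCD imager.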
Numbers without * were called inactive; ? = inconclusive; nt = not tested or not shown; [ ] = another dose, or the depositor's remark. The call rests on the fitted dose curve; in most records, active means well fitted curve in the direction sought with a large enough effect; inconclusive means small, poorly fitted or top-dose-only effect, or another doubt; inactive means no such curve, though single readings can be large; an effect the other way counts as inactive or inconclusive. Potency means the concentration at half of the fitted maximal effect.

SMILES	NPC1 prom act	Rab9 prom act	Luc counter	FLuc modulator	SMN2 splice up	ELG1 genotox
CC(C)COc1ccc(/C(=N/O)c2ccccc2)cc1	20%	22%	19%	17µM*	-14%	?
Cc1cccc(-c2cc(C(=O)NCc3ccccn3)c3ccccc3n2)c1	9%	17%	1%	8.5µM*	12%	-2%
Cc1ccc(S(=O)(=O)Nc2ccc3cn[nH]c3c2)cc1	-1%	-2%	nt	0%	nt	0%
O=c1[nH]c(N/N=C/c2ccc(O)cc2)nc2ccccc12	?	2.2µM*	0%	11µM*	22µM*	21µM*
C/C(=N\NC(=O)c1cccc(N/N=C(\C)c2ccncc2)c1)c1ccncc1	6%	19%	-3%	?	9%	-5%
Cc1cc(/C=N/NC(=O)C(O)(c2ccccc2)c2ccccc2)c(C)n1-c1ccccc1	-4%	-1%	0%	?	?	-3%
CCOc1cccc(C(=O)Nc2ccc(N(CC)CC)cc2)c1	15%	7%	-3%	13µM*	23%	?
CN(C(=O)c1ccco1)c1nc(-c2ccc(F)cc2)cs1	3.5µM*	2.8µM*	nt	2.7µM*	nt	?
CC(C)c1ccc2occ(CC(=O)Nc3cccc(C(F)(F)F)c3)c2c1	nt	nt	nt	2%	-46%	nt
O=C1CN(c2nc(-c3cccnc3)nc3sc4c(c23)CCCC4)CCN1	0%	-3%	7%	?	?	-2%
Cc1ccccc1N(C(=O)CNC(=O)c1ccco1)C(C(=O)NC1CCCC1)c1ccncc1 (stereo not given)	7%	-2%	nt	4%	nt	-1%
Cc1ccc(C(=O)NNC(=S)Nc2cccc3ccccc23)s1	1%	28%	nt	11µM*	nt	4%
CCc1c(C)[nH]c2c1C(=O)[C@H](CN1CCOCC1)CC2	nt	nt	-1%[17.1 µM]	nt	-1%[20.6 µM]	nt
CCCCC(=O)OCc1nc(N)nc(Nc2ccccc2C)n1	2%	2%	-3%	19µM*	10%	?
CCCCCOC(=O)CSc1ncnc2sc3c(c12)CCC(C)C3 (stereo not given)	nt	nt	nt	-3%	3%	nt
Cn1c(=O)n(C)c2cc(/C=C3/NC(=O)N(Cc4ccccc4)C3=O)ccc21	-1%	-6%	-5%	0%	7%	9.2µM*
O=C1N=C(N2CCN(Cc3ccccc3)CC2)S/C1=C/c1cccs1	20%	27%	nt	9.5µM*	nt	0%
C=CCNc1oc(-c2ccc(Cl)cc2)nc1C#N	nt	nt	nt	nt	nt	-1%
COc1ccc(-n2ncc(C(=O)NCc3ccco3)c2C2CCN(C(=O)OC(C)(C)C)CC2)cc1	nt	nt	nt	-1%	nt	nt
CCCCc1c(C)nc2c(-c3ccc(OC)cc3)c(C)[nH]n2c1=O	nt	nt	nt	-18%	-2%	nt
Cn1c(SCC(=O)N2CCOCC2)ncc(C(=O)Nc2ccccc2)c1=O	nt	nt	nt	0%	nt	nt
Cc1ccsc1C(=O)OCC(=O)NC1CCCC1	?	?	nt	21µM*	nt	?
Cc1cccc(-c2nc3c4ccccc4n(CC(=O)Nc4cccc(F)c4)c(=O)n3n2)c1	nt	nt	nt	24µM*	nt	nt
O=C(Nc1cccc([N+](=O)[O-])c1)c1ccc2ccccc2c1O	?	?	nt	0.67µM*	nt	15%
O=C(N/N=C/c1cccc([N+](=O)[O-])c1)c1ccc(CN2CCOCC2)cc1	-1%	13%	-3%	?	3%[1.84 µM]	-4%
SMILES	NPC1 prom act	Rab9 prom act	Luc counter	FLuc modulator	SMN2 splice up	ELG1 genotox
O=C(CC(=O)Nc1cccc(F)c1)Nc1cccc(F)c1	5%	4%	nt	1%	nt	2%
O=C(NCCCN1CCOCC1)c1ccc(-n2c(=O)c(=O)[nH]c3ccccc32)cc1	nt	nt	-2%	nt	nt	nt
COc1cc(/C=C/C(=O)c2ccccc2O)cc(OC)c1OC	-2%	-8%	-1%	?	24%	?
CCCC(=O)Nc1nc2ccc(NC(=O)c3ccccc3F)cc2s1	-30%	-12%	-2%	-22%	nt	-2%
O=C(Nc1cccc2nsnc12)c1ccc2c(c1)OCCO2	?	3.5µM*	-25%	11µM*	?	?
COc1ccccc1N1CCN(/N=C/C(Cl)=C/c2ccccc2)CC1	2.5µM*	3.2µM*	nt	5.4µM*	nt	10%
COc1ccc(S(=O)(=O)N2Cc3ccccc3CC2C(=O)Nc2nccs2)cc1 (stereo not given)	18%	6%	4%	-13%	?	12%
CCn1ccc(C(=O)Nc2ccc3c(c2)CCC3)n1	1µM*	1µM*	nt	3µM*	nt	?
C[C@@H]1CC[C@H]2[C@H](C)[C@H]3CC[C@H]4C5[C@@H](O)CC6=CC(=O)CC[C@]6(C)[C@H]5C[C@H]4C3C(=O)N2C1 (stereo not given in full)	nt	nt	2%	nt	1%	nt
N#C[C@H](Cc1ccc(O)cc1)c1ccc(O)cc1	nt	nt	0%	nt	nt	nt
Cc1ccc(CNC(=O)CN2c3cccc4cccc(c34)S2(=O)=O)cc1	1%	-5%	nt	15µM*	nt	0%
Cc1cc(C)c2sc(N3CCN(C(=O)C4CC4)CC3)nc2c1	nt	nt	nt	12µM*	nt	nt
CCOC(=O)CSC1=NC(=O)/C(=C\c2ccc(OC(C)=O)cc2)S1	-7%	-8%	-1%	19µM*	19%	?
CCOC(=O)c1c(C)c(C(=O)NCc2ccc(Cl)cc2)c(C)n1CC	nt	nt	nt	1%	-5%	nt
O=C(NCc1ccc(Cl)cc1)C(=O)NCC(c1cccnc1)N1CCN(c2ccccc2)CC1 (stereo not given)	nt	nt	nt	-18%	nt	nt
Nn1c(SCc2ccccc2)nc2ccccc21	1.8µM*	3.2µM*	nt	19µM*	nt	?
CN(C(=O)c1ccco1)c1nnc(-c2ccc(F)cc2)s1	2.2µM*	3.2µM*	nt	6.7µM*	nt	?
CCCOc1ccc(-c2nonc2NC(=O)c2oc3ccc(C)cc3c2C)cc1OCCC	nt	nt	nt	-2%	5%	nt
Cc1ccc(C2(c3ccccc3)NC(=O)N(CC(=O)NCc3ccccc3)C2=O)cc1C (stereo not given)	-2%	-7%	nt	2%	nt	-15%
COc1ccc(Cc2nc3ccc(C(=O)N4C[C@@H](C)O[C@@H](C)C4)cc3o2)cc1OC	26%	10%	nt	15µM*	nt	?
C/C(=N\Nc1ccc([N+](=O)[O-])cc1)c1ccc(N2CCOCC2)cc1	17%	1%	nt	8.5µM*	nt	6%
CCCCNC(=O)C1CCC(CNS(=O)(=O)c2ccc(Cl)cc2)CC1 (stereo not given)	nt	nt	nt	-5%	nt	nt
CCCN1Cc2cccc(C(=O)Nc3ccc(C(C)=O)cc3)c2C1=O	nt	nt	nt	-8%	4%	nt
O=[N+]([O-])c1ccccc1N/N=C/c1cc2ccccc2nc1Cl	?	?	-6%	?	-16%	?
Cc1ccc2nc(-c3ccc(N4C(=NC(=O)CCC(=O)O)SC5CS(=O)(=O)CC54)cc3)sc2c1 (stereo not given)	?	4.5µM*	nt	11µM*	nt	?
